# Measurements published in PubChem BioAssay AID623911 (Vanderbilt High Throughput Screening Facility, 2012).
# Hit rate of the full screen: of about 2,100 compounds, about 770 (37%) were called active. The list shows a part of the results. Unmarked numbers belong to inactive results.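 Rule for the calls: active = by-eye trace score of 1 for enhancers or -1 for inhibitors, so actives lie on both sides (some results past the limit were not filed as active); inactive = score 0, or 3 fluorescent, or 4 baseline rise.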
# Target: G protein-activated inward rectifier potassium channel 2 (Homo sapiens) + G protein-activated inward rectifier potassium channel 1 (Homo sapiens) (UniProt P48051+P48549)
# Assay: GIRK1/2 thallium flux modulators, retest, confirmation, cell-based, HEK293 rmGlu8/hGIRK1/2, FluoZin-2 (AID 623911)
# Conditions: HEK293 rmGlu8/hGIRK1/2, thallium flux FluoZin-2; actives lie on both sides; glutamate co-added at its EC20 level
# Sequence of G protein-activated inward rectifier potassium channel 2 (Homo sapiens) + G protein-activated inward rectifier potassium channel 1 (Homo sapiens) (P48051 whole entry, looked up): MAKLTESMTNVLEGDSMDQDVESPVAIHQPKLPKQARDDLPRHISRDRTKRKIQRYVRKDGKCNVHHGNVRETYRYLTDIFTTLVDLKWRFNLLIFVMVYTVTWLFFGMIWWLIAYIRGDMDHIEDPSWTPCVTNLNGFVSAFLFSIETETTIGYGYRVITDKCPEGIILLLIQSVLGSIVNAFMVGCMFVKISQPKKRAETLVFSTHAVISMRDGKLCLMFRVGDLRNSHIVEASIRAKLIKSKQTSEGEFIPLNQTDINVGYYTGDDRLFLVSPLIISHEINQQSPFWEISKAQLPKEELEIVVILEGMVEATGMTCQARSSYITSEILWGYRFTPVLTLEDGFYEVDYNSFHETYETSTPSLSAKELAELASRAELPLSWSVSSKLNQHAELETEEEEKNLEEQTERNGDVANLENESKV
# Sequence of G protein-activated inward rectifier potassium channel 2 (Homo sapiens) + G protein-activated inward rectifier potassium channel 1 (Homo sapiens) (P48549 whole entry, looked up): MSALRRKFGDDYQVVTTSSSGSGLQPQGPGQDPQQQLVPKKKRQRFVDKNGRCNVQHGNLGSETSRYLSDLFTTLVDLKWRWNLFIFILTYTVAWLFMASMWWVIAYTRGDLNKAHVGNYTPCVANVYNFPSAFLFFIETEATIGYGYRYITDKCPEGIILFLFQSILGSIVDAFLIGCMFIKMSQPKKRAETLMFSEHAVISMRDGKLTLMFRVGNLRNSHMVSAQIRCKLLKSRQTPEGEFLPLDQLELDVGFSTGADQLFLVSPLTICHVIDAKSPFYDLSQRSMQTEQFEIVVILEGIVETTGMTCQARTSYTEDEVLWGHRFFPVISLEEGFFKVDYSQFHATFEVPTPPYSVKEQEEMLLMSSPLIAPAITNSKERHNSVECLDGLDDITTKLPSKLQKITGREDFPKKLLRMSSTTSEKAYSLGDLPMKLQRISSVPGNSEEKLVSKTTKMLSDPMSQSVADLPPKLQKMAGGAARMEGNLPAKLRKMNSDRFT
row,SMILES,manual score
1,CC1=NN(c2ccccc2)C(=O)/C1=C\c1c(C)[nH]n(-c2ccccc2)c1=O,0
2,COc1cc(NC(=O)C(=O)NNC(=O)C2CCCCC2)c(OC)cc1Cl,1 (active)
3,CCCCNC(=S)N/N=C1\C(=O)c2cccc3cccc1c23,0
4,CCC1(c2ccc(Cl)cc2)NC(=S)N(c2ccccc2)N1 (stereo not given),1 (active)
5,O=C(NC(=S)Nc1ccc2c(c1)OCO2)c1ccccc1,0
6,CCCn1c(NCc2ccc(N(C)C)cc2)nc2ccccc21,-1 (active)
7,Cc1ccc(C(C(=O)NC2CCCC2)N2CCCC(C)C2)cc1 (stereo not given),-1 (active)
8,CNC(=S)N=Nc1c(O)[nH]c2ccc(C(C)C)cc12,0
9,CC(=O)Nc1ccc(C(=O)CSc2nc3ccc(C)cc3[nH]2)cc1,0
10,COc1ccc(CNCCC(c2ccc(F)cc2)c2ccc(OC)cc2)cc1 (stereo not given),-1 (active)
11,Cn1c(-c2ccc(-c3ccccc3)cc2)c[nH]c1=S,0
12,CC(C)c1cc(C(F)(F)F)n2nc(C(=O)Nc3ccc4c(c3)OCO4)cc2n1,0
13,Cc1ccc(Cl)cc1NC(=S)NCc1cccn1C,1 (active)
14,C=CCNC(=O)NC(=S)c1ccccc1,0
15,CCn1c(O)c(N=NC(=O)CNc2cccc(C)c2)c2ccccc21,0
16,O=c1c2cc(Cl)ccc2[nH]c(=S)n1Cc1cccs1,0
17,CCOc1ccccc1N1CCN(C(=S)NC(=O)C23CC4CC(CC(C4)C2)C3)CC1,0
18,COc1cccc(NC(=O)Cn2cc3c(n2)CCCCC3)c1,1 (active)
19,FC(F)(F)c1ccc2nnc(-c3c(Cl)cccc3Cl)n2c1,0
20,N#CCCN(Cc1ccccc1)C(=S)NC(=O)c1ccccc1,1 (active)
21,CCOC(=O)CN(C(=O)CSc1nnc(Cc2ccccc2)n1-c1ccc(C)cc1)c1ccccc1,-1 (active)
22,O=C(NC(=S)N1CCN(c2ccc(F)cc2)CC1)C12CC3CC(CC(C3)C1)C2,0

row,SMILES,manual score
1,NC(=O)Nc1cccc2ccccc12,0
2,CC(C)=CCC(C)(C)CNC(=O)NC1CCCCC1,1 (active)
3,COc1ccc(NC(=O)CSc2nnc(-c3ccccn3)n2Cc2ccco2)cc1OC,0
4,O=C(Nc1ccncc1)c1ccc2c(c1)C(=O)N(C1CCCCC1)C2=O,0
5,CCCOC(=O)NC(CC)COC(=O)Nc1cccc(C)c1C (stereo not given),0
6,Clc1cccc(CSc2nc3ccncc3[nH]2)c1,1 (active)
7,Cc1cccc(C)c1NC(=O)C(NC(=O)c1ccccn1)c1ccc([N+](=O)[O-])cc1 (stereo not given),0
8,C=CCOc1ccc(/C(O)=C2/C(=O)C(=O)N(CCCN3CCOCC3)C2c2ccccc2)cc1 (stereo not given),0
9,CC(Nc1ccc(Br)cn1)c1cc(Cl)ccc1O (stereo not given),0
10,O=C(c1ccc(CS(=O)(=O)c2ccc(Br)cc2)o1)N1CCN(c2ncccn2)CC1,0
11,FC(F)(F)Oc1ccc(NC(=S)NCc2ccccc2)cc1,0
12,COC(=O)c1ccc2c(=O)n(C3CCCCC3)c(SCC#N)nc2c1,0
13,CCCSc1nnc(Nc2ccccc2C)s1,1 (active)
14,CCC1CCCCN1C(=O)c1cc2cc(Br)ccc2oc1=O (stereo not given),0
15,O=C(Nc1ccccc1N1CCCCC1)c1ccccc1F,0
16,Cc1ccc(-c2cc(-c3ccccc3)[nH]c(=S)c2C#N)cc1,1 (active)
17,NC(=O)SCC(=O)Nc1cccc(Cl)c1,1 (active)
18,CN1CCN(CC(=O)N2c3ccccc3C(C)(c3ccccc3)CC2(C)C)CC1 (stereo not given),-1 (active)
19,COC(=O)CSc1nc2ncccc2[nH]1,0
20,Cc1ccccc1-n1c(SCc2ccccn2)nc2n[nH]c(C)c2c1=N,0
21,CCC(C)NC(=O)CSc1nc2ccccc2c(=O)n1Cc1ccc(OC)cc1 (stereo not given),0
22,CCN(C(=O)COc1cc(=O)n(CC)c2ccccc12)c1cc(Cl)ccc1OC,-0.5

row,SMILES,manual score
1,CC(CCc1ccccc1)NC(=O)N1CCOCC1 (stereo not given),0
2,Cc1c(C(=O)O)c(=S)sn1CCOc1ccccc1,0
3,Cc1c(C2Nc3ccccc3NC3=C2C(=O)CC(C)(C)C3)cnn1C (stereo not given),0
4,CC(C)CNC(=S)NNC(=O)c1csc2c1CCC(C)C2 (stereo not given),0
5,Cc1ccc(NC(=S)NCc2ccccc2)cc1[N+](=O)[O-],1 (active)
6,CCN=c1scc(-c2ccco2)n1/N=C/c1ccc(O)cc1,0
7,Cc1ccnc(NC(=S)NC(=O)c2cccs2)c1,1 (active)
8,COc1ccc(CN2CCNC(=O)C2CC(=O)O)cc1OC (stereo not given),0
9,CCn1c(-c2ccc(-c3ccccc3)cc2)c[nH]c1=S,0
10,COC(=O)c1sc(NC(=S)NC(=O)c2ccccc2)nc1C,1 (active)
11,O=C1/C(=C/c2ccc(N3CCCC3)cc2)NC(=S)N1C1CC1,3
12,CCN(CC)c1ccc(/C=C2/C(=O)c3ccc(C(=O)O)cc3C2=O)cc1,3
13,COc1ccc(/C=C/C(=O)c2cc(Br)ccc(=O)c2O)cc1,1 (active)
14,Cc1ccc(NC(=O)CSc2nnc(CCNC(=O)OC(C)(C)C)o2)c(C)c1,0
15,Cc1ccc(CN2C3=NCCCN3c3ccccc32)cc1,-1 (active)
16,CCOC(=O)C1=NN(C(=O)c2ccccc2)C(O)(c2ccc(C)cc2)C1 (stereo not given),1 (active)
17,O/N=C/c1cc(Cl)ccc1OCc1cccc2ccccc12,0
18,CCOc1ccccc1NC(=O)Nc1cccc(C(C)=O)c1,0
19,CCOc1ccccc1Nc1nnc(Cc2ccccc2Cl)c(=O)[nH]1,1 (active)
20,O=C(Nc1ccccc1C(=O)O)c1ccc(NC(=O)c2ccc(Br)o2)cc1,-0.5
21,Cc1ccc(NC(=S)N/N=C/c2c(Cl)cccc2Cl)c(C)c1,0
22,O=C(N/N=C/c1c(Cl)cccc1Cl)c1cccc(F)c1,0

row,SMILES,manual score
1,S=C(Nc1ccccc1Oc1ccccc1)Nc1cccc(Cl)c1Cl,1 (active)
2,CC(C)n1c(-c2ccc(C(C)(C)C)cc2)n[nH]c1=S,0
3,C=C(C)CNC(=S)N/N=C(\C)c1ccc(Cl)s1,1 (active)
4,N=c1oc2ccc3ccccc3c2cc1-c1nc(-c2ccccc2)cs1,3
5,CCNC(=S)Nc1nc2c(cc1C(=O)OCC)CCCC2,1 (active)
6,COc1ccc(CNC(=O)C(C#N)c2nc3ccccc3nc2N2CCCC2)cc1 (stereo not given),3
7,S=c1[nH]nc(-c2cc3ccccc3o2)n1Cc1ccccc1,0.5
8,Clc1ccc(Cl)c(OCc2cc(-c3ccccc3Cl)on2)c1,0
9,COc1ccc(-c2nnc(NC(=O)c3ccc(S(=O)(=O)N4COCC4(C)C)cc3)o2)cc1,1 (active)
10,S=c1nn[nH]n1C12CC3CC(CC(C3)C1)C2,1 (active)
11,Cc1ccc(-c2csc3ncnc(N4CCN(C(=O)c5ccccc5)CC4)c23)cc1,-1 (active)
12,Cc1ccc(Cn2c(SCC(=O)N3CC(=O)Nc4ccccc43)nc3ccccc3c2=O)cc1,0
13,NC(=O)c1ccc(Cc2ncc(C(F)(F)F)cc2Cl)s1,0
14,CC1CC(C)CN(C(=S)Nc2ccc(SC(F)F)cc2)C1 (stereo not given),1 (active)
15,Cc1ccc(C2CC2C(=O)NNC(=S)Nc2cccc(Cl)c2)cc1 (stereo not given),0
16,O=C(NCCSc1c[nH]c2ccccc12)c1ccco1,0
17,Cc1cc2cc3c(cc2nc1SCC(=O)N1CCN(C(=O)c2ccco2)CC1)OCO3,0
18,COc1ccc(NC(=O)Nc2cc(C)ccc2OC)cc1,1 (active)
19,CCc1cc2c(=O)n(CC)c(SC(C)C(=O)Nc3c(C)n(C)n(-c4ccccc4)c3=O)nc2s1 (stereo not given),0
20,CCSc1nnc(NC(=O)CC)s1,0
21,CC1CN(C(=O)C2CCCCC2)C(C)CN1C(=O)C1CCCCC1 (stereo not given),0
22,CCCc1nc2ccccc2c(=O)n1/N=C/c1c(C)[nH]n(-c2ccc(C)cc2)c1=O,1 (active)

row,SMILES,manual score
1,CSc1nc(N2CCOCC2)c2c(c1C#N)CC(C)(C)OC2,-0.5
2,CC(Nc1nc(N2CCCC2)nc2ccccc12)c1ccccc1 (stereo not given),-1 (active)
3,CCCCCCCC1CC(CSc2ncn[nH]2)OC1=O (stereo not given),0
4,O=c1c2c(nc3c(-c4ccccc4)c[nH]n13)CCCC2,0
5,CCOc1ccc(NC(=O)Nc2cc(C)ccc2OC)cc1,1 (active)
6,O=C(Cc1cccs1)Nc1cccnc1,0
7,COc1ccc(C(C)n2c(C)c3c(C)nnc(C)c3c2C)cc1 (stereo not given),-1 (active)
8,Cc1ccc(C2CC2C(=O)NNC(=S)Nc2cccc(C)c2)cc1 (stereo not given),0
9,CCN(CC(=O)c1c(N)n(C)c(=O)n(C)c1=O)c1cccc2ccccc12,0
10,O=C(Nc1ccc(F)c(F)c1)NC1CCCCC1,1 (active)
11,CC1CCCC(NC(=S)NC(=O)c2cncc(Br)c2)C1C (stereo not given),1 (active)
12,Cc1ccccc1CNS(=O)(=O)c1ccc2c(c1)OCCO2,-1 (active)
13,CCOC(=O)C1=NN(C(=O)c2ccc(C)cc2)C(O)(c2ccc(Cl)cc2)C1 (stereo not given),1 (active)
14,CC(=O)Oc1ccc(N(C(C)=O)S(=O)(=O)c2cccs2)c2ccccc12,0
15,COC(=O)C1=NN(C(=O)c2ccc(Cl)cc2)C(O)(c2ccccc2)C1 (stereo not given),1 (active)
16,O=C(COc1ccccc1)NC(=S)Nc1ccc2c3c(cccc13)CC2,0.5
17,CC(C)(C)c1ccc(-c2n[nH]c(=S)n2C2CCCC2)cc1,0
18,O=C(NC(=S)NCCc1ccccc1)c1ccccc1,0
19,CC(C)c1nc(=S)n(-c2ccccc2)[nH]1,0
20,CC(C)(C)OC(=O)COc1cc(O)c2c(=O)cc(-c3ccccc3)oc2c1,0
21,CCOc1ccc(C2=NNC(c3cccs3)=Nc3ccc(OC)cc32)cc1,0
22,CCn1c(NC(=O)Nc2cccc(C)c2C)cc2sccc21,0
